Source: PubChem BioAssay (Tox21)
Values joined by “and” are separate entries in the source; they are usually repeats but may differ in a detail not shown here. Identical values can stand only once. Inconclusive results are not listed. A call without a number means that no potency is given here. Active and inactive are the calls of the source. Calls follow the shape of the full dose curve.

Experiment: qHTS assay for small molecules that induce genotoxicity in human embryonic kidney cells expressing luciferase-tagged ATAD5 - cell viability (AID 651634); also: nearly all actives have a fitted effect of over 25% in size
Conditions: HEK293T ATAD5-luc cells viability, CellTiter-Fluor, 15.5 h; series mostly up to 83.3 µM
Source text: National Center for Advancing Translational Sciences [NCATS]
NIH Chemical Genomics Center [NCGC]
U.S. Environmental Protection Agency [EPA]
National Institutes of Environmental Health Sciences [NIEHS]
National Toxicology Program [NTP]
U.S. Food and Drug Administration [FDA]
Enhanced Level of Genome Instability Gene 1 (ELG1; human ATAD5) protein levels increase in response to various types of DNA damage. Using a luciferase reporter-gene tagged with ElG1, a cell-based assay [developed by Kyungjae Myung, NHGRI, NIH] was used to measure the induction of ATAD5 in human embryonic kidney cells (HEK293T). So, increase in luciferase activity can be used to identify the compounds that cause genetic stress. In addition to genotoxicity, these cells were also used to test for cytotoxicity by measuring the protease activity within live cells.
Tox21 Assay Protocol Summary:
For cytotoxicity screening, 2,000 cells in 5 uL/well were dispensed into white, solid-bottom 1536-well plates using a Multidrop Combi (Thermo Scientific) dispenser. Following transfer of 23 nL compound or DMSO vehicle by a pin tool, the plates were incubated 15.5 hr at 37C and 5% CO2. 1 ul CellTiter-Fluor reagent (Promega, Madison, WI) was then added to each plate and following 30 min incubation at 37C, fluorescence intensity was quantified on a ViewLux CCD-based plate reader.
Potency is read from the fitted curve at half-maximal effect.

Row | Compound | Potency
1 | O=C(CCl)CCl | 63.4 µM (active) and 54.5 µM (active)
2 | CCCCCl | inactive
3 | O=C(O)C(O)C(O)C(=O)O (stereo not given) | inactive
4 | Oc1cccc(Cl)c1 | inactive
5 | CCN(C(C)=O)c1cccc(-c2ccnc3c(C#N)cnn23)c1 | inactive
6 | CCOP(=O)(SC(C)CC)N1CCSC1=O (stereo not given) | inactive
7 | SCc1ccccc1 | inactive
8 | CC1(C)CC(=O)CC(C)(C)N1[O] | inactive
9 | CC(C)(C)OOC(C)(C)CCC(C)(C)OOC(C)(C)C | inactive
10 | COc1ccc(C(=O)c2c(C)n(CCN3CCOCC3)c3ccccc23)cc1 | inactive
11 | C[CH2][Hg][S]c1ccccc1C(=O)O | 11.9 µM (active) and 27.3 µM (active)
12 | CCCCC(CC)CO[N+](=O)[O-] (stereo not given) | inactive
13 | OCCSSCCO | inactive
14 | Cc1nnc(-c2ccccc2)c(=O)n1N | inactive
15 | CN1CC[C@]23c4c5ccc(O)c4O[C@H]2[C@@H](O)CC[C@H]3[C@H]1C5 | inactive
16 | CC[N+]1(C)CCCC(OC(=O)C(O)(c2ccccc2)c2ccccc2)C1 (stereo not given) | inactive
17 | CC(C)C1(C)N=C(c2ncccc2C(=O)O)NC1=O (stereo not given) | inactive
18 | CCOC(=O)c1cncn1C(C)c1ccccc1 (stereo not given) | inactive
19 | CCNC(=O)NC(=O)/C(C#N)=N/OC | inactive
20 | CC(C)CCCCCCCOC(=O)c1ccccc1C(=O)OCCCCCCCC(C)C | inactive

Row | Compound | Potency
21 | CN1CC[C@]23c4c5ccc(O)c4O[C@H]2[C@@H](O)C=C[C@H]3[C@H]1C5 | inactive
22 | COCc1cnc(C2=NC(C)(C(C)C)C(=O)N2)c(C(=O)O)c1 (stereo not given) | inactive
23 | O=C1c2ccccc2C(=O)N1SC(Cl)(Cl)Cl | 60.3 µM (active)
24 | CCc1cnc(C2=NC(C)(C(C)C)C(=O)N2)c(C(=O)O)c1 (stereo not given) | inactive
25 | CCCCCCCCP(=O)(O)O | inactive
26 | Cc1ncc(C[n+]2csc(CCO)c2C)c(N)n1 | inactive
27 | FC(Cl)(Cl)C(F)(Cl)Cl | inactive
28 | CCC1(CC)C(=O)NC(=O)NC1=O | inactive
29 | CCC1(CCC(C)C)C(=O)NC(=O)NC1=O | inactive
30 | COP(=O)(OC)OC(Br)C(Cl)(Cl)Br (stereo not given) | inactive
31 | CN(C)C(=O)Nc1cccc(OC(=O)NC(C)(C)C)c1 | inactive
32 | CCCCCCCCCCCCCCCl | inactive
33 | O=[N+]([O-])O[C@H]1CO[C@H]2[C@@H]1OC[C@H]2O[N+](=O)[O-] | inactive
34 | Nc1cc(Cl)cc(C(=O)O)c1Cl | inactive
35 | CCC(C)Cl (stereo not given) | inactive
36 | CCC[N+](CCC)(CCC)CCC | inactive
37 | CN[C@@H](C)[C@H](O)c1ccccc1 | inactive
38 | Cc1nc(N(C)C)nc(OC(=O)N(C)C)c1C | inactive
39 | O=C(Cc1ccccc1)c1ccccc1 | inactive
40 | C[N+]1(CCC(C(N)=O)(c2ccccc2)c2ccccc2)CCCCC1 | inactive
